What all share (assay): NCI-60 one-dose screen, 48 h (100 = growth as untreated, 0 = no growth, -100 = all killed)
What all share (settings): 10 µM unless noted

The subject of test [1] is T-47D breast.
Test [2] deals with BT-549 breast.
For test [3], the system named is MDA-MB-435 melanoma.
The test system of test [4] is SW-620 colon.
Test [5] has as its system MCF7 breast.
Test [6] deals with HCT-116 colon.
The subject of test [7] is HCC-2998 colon.
Test [8] concerns KM12 colon.

Structures are written as SMILES. Compounds without any hit were thinned out: in the full panel of roughly 83,000, 20% have a hit.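 Compound tested at a single concentration for 48 hours in 96-well plates; a percent growth value below 10 was scored as active.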 A number with no mark means an inactive call. Calls of active or inactive are those of the source.

On to `O=C1c2c(c3c4cccnc4[nH]c3c3ccc4ccccc4c23)C(=O)N1O`, for which the growth was 40.7% in test [1]; 45% in test [2]; 47.9% in test [3]; 21.2% in test [4]; 20.8% in test [5]; 26.5% in test [6]. The growth in test [7] was 77.2%; in test [8], 50.2%.
Turning to `O=C1NC(=O)C(=Cc2cc(-c3ccc(Cl)cc3)n(-c3ccccc3)n2)C(=O)N1`, the growth in test [1] is 93.6%; in test [2], 83.9%; in test [3], 94.5%; in test [4], 96.7%; in test [5], 93.2%; in test [6] it was 94%. Further, the figures for the growth in test [7] and in test [8] were 110% and 102%, respectively.
Take `C=CC(=O)NCc1cccc(Nc2ncc(Br)c(NCCCNC(=O)C3CCC3)n2)c1`: the growth in test [1] is -12% (active); in test [2], -50.2% (active); in test [3], -51.4% (active); in test [4], 0.584% (active); in test [5], 1.62% (active); in test [6], 4.93% (active). In addition, the growth was -48.6% (active) in test [7] and 4.95% (active) in test [8].
On to `Nc1nc(Nc2ccc([N+](=O)[O-])cc2O)nc(C(Cl)(Cl)Cl)n1`, for which the growth was 73.6% in test [1]; 66.8% in test [2]; -36.6% (active) in test [3]; 54.2% in test [4]; 59.5% in test [5]; 70.6% in test [6]. Also, the growth in test [7] is 108%; in test [8], 49.8%.
Take `COc1cc(/C=C/C(=O)c2ccc(-n3cc(CN4CCN(c5cc6c(cc5F)c(=O)c(C(=O)O)cn6C5CC5)CC4)nn3)cc2)cc(OC)c1OC`: the growth in test [1] was 101%; in test [2], 92.5%; in test [3], 81.9%; in test [4], 85.9%; in test [5] it was 61.4%; in test [6] it was 17.3%. Moreover, the growth is 83.3% in test [7] and 87.1% in test [8].
As to `CN1CCN(CC(=O)N(C)c2ccc(N=C(c3ccccc3)c3c(O)[nH]c4ccc([N+](=O)[O-])cc34)cc2)CC1`, the growth is 89.7% in test [1]; 64.4% in test [2]; 23.5% in test [3]; 48.4% in test [4]; 21.9% in test [5]; 24% in test [6]. Further, the results for the growth in test [7] and in test [8] were 78.7% and 13.1%, respectively.
In the case of `O=C(NS(=O)(=O)c1ccccc1)n1cc(-c2ccncc2)c(-c2cc(O)cc(Cl)c2)n1`, the growth in test [1] is 90.1%; in test [2] it was 101%; in test [3], 66.6%; in test [4], 123%; in test [5] it was 102%; in test [6] it was 91.7%. For the same molecule, the growth in test [7] was 128%; in test [8] it was 99.5%.
In the case of `COc1c(O[C@@H]2OC(CO)[C@H](O)[C@H](O)C2O)cc2oc3cc(O)c(CC=C(C)C)c(O)c3c(=O)c2c1CC=C(C)C` (stereo not given in full), the growth in test [1] is 70.8%; in test [2], 102%; in test [3] it was 94.3%; in test [4], 104%; in test [5] it was 92.8%; in test [6], 88.8%. The growth in test [7] was 95.9%; in test [8], 106%.
For the molecule `Cc1c(N2CCCCC2)[nH]c2ccccc12`, the growth in test [1] was 110%; in test [2], 121%; in test [3], 103%; in test [4] it was 100%; in test [5] it was 111%; in test [6] it was 105%. Also, the growth in test [7] and in test [8] was 113% in each case.
As for `COc1cccc(/C=C/C(=O)/C=C(/C=C/c2cccc(OC)c2OC)OB(F)F)c1OC`, the growth in test [1] is 41.2%; in test [2], 48%; in test [3], 14.8%; in test [4] it was 16.4%; in test [5], 26.8%; in test [6] it was 8.38% (active). Also, the growth in test [7] is 121%; in test [8], 86.5%.
Turning to `COc1cc2c(c(OC)c1OC)CCC(c1cccc(NC(=O)c3cccc(Cl)c3)c1)O2` (stereo not given), the growth is 59.1% in test [1]; 97.2% in test [2]; 89.9% in test [3]; 93.9% in test [4]; 84.4% in test [5]; 87.7% in test [6]. Moreover, the growth in test [7] is 100%; in test [8], 97.1%.
`Nc1c(C(=O)c2ccc(Cl)cc2)sc(Nc2ccccc2)c1-c1nc2ccccc2s1`: the growth in test [1] is 11.8%; in test [2], 55.2%; in test [3] it was 16.7%; in test [4] it was 39.3%; in test [5] it was 43.9%; in test [6], 13.9%. Besides, the growth in test [7] was 67.5%; in test [8], 16.1%.
Consider `Cn1cc(-c2nc(-c3c[nH]c4c(Cl)nccc34)cs2)c2ccccc21`, for which the growth in test [1] is 87.1%; in test [2], 110%; in test [3], 96.4%; in test [4], 99.4%; in test [5], 44.7%; in test [6], 94.4%. Besides, the growth in test [7] was 94.5%; in test [8], 95.9%.
As to `COc1cc(/C=N/NC(=O)c2ccc3nc(-c4ccc(Cl)cc4)[nH]c3c2)cc(OC)c1OC`, the growth in test [1] is 15.9%; in test [2] it was 70.7%; in test [3], 64%; in test [4], 78.7%; in test [5], 12.1%; in test [6], 36.2%. In addition, the growth in test [7] was 80%; in test [8], 61.8%.
Consider `COC(=O)c1ccc(-n2cc(CCCOS(=O)(=O)c3ccc(F)cc3)nn2)cc1`, for which the growth is 97.9% in test [1]; 101% in test [2]; 97.3% in test [3]; 100% in test [4]; 92.1% in test [5]; 99.6% in test [6]. Moreover, the growth in test [7] is 110%; in test [8], 100%.
